Test results taken from PubChem BioAssay (Tox21).
Calls of active or inactive are those of the source. The call rests on the fitted dose curve; in most records, active means well fitted curve in the direction sought with a large enough effect in the repeat runs; inconclusive means weak or mixed curves; inactive means flat fitted curve, though single readings scatter.

Assay: qHTS assay to test for compound auto fluorescence at 535 nm (green) in HepG2 cell free culture (AID 720686)
Details: Cell-free medium, green autofluorescence 485/535 nm; series mostly up to 91.3 µM
Excerpt: U.S. Tox21 Program National Center for Advancing Translational Sciences [NCATS] NIH Chemical Genomics Center [NCGC] U.S. Environmental Protection Agency [EPA] National Institutes of Environmental Health Sciences [NIEHS] National Toxicology Program [NTP] U.S. Food and Drug Administration [FDA] Tox21 Assay Overview: Compound auto fluorescence often interferes with screening of the compound library against various biological targets and signaling pathways. Some of these compounds may have fluorophoric properties. Such properties may interfere with the assay outputs resulting in false positives and/or negatives. To decrease such complications and ensure the compound activities are relevant in terms of biological response, the Tox21 10K compound library was screened for auto fluorescence. From the fluorophores used as reporter signals in our screening assays, the auto fluorescence equivalencies of compounds against three fluorophores have been evaluated: Triamterene, Fluorescein and Rose Bengal sodium for blue, green and red fluorescence, respectively. The fluorescence intensities were measured using Excitation/Emission wavelengths at 405/460nm, 485/535nm and 540/590nm for blue, green and red labels, respectively. This assay includes the green fluorescence data.
Tox21 Assay Protocol Summary: 5 uL of culture medium (MEM containing 10% FBS) per well was dispensed into black wall/clear bottom 1536-well plates using a Multidrop Combi Dispenser (ThermoFisher Scientific, Waltham, MA). After 23 nL compound or DMSO vehicle was transferred into assay plate by a pintool work station (Kalypsys, San Diego, CA), fluorescence intensities in the assay plates were measured by an Envision (PerkinElmer, Shelton, CT) plate reader using three labels for measuring blue, green and red fluorescence at […] 460, 535 and 590nm respectively.

| SMILES | outcome |
| --- | --- |
| CCc1cccc(C)c1N(C(=O)CCl)C(C)COC (stereo not given) | inactive |
| O=S(=O)(c1ccc(O)cc1)c1ccc(O)cc1 | inactive |
| CCOP(=S)(OCC)Oc1cnc2ccccc2n1 | inactive |
| Cc1ccc(N)cc1N | inactive |
| Clc1ccc(Cl)cc1 | inactive |
| NCCc1ccc(O)cc1 | inactive |
| c1ccc2c(c1)oc1ccccc12 | inactive |
| BrCCBr | inactive |
| ClCc1cccnc1 | inactive |
| Cc1ccccc1O | inactive |
| CCCC1COC(Cn2cncn2)(c2ccc(Cl)cc2Cl)O1 (stereo not given) | inactive |
| CCCCCCCCCl | inactive |
| C=C(C)CCl | inactive |
| Nc1ccc(Br)cc1 | inactive |
| Clc1cccc(Cl)c1Cl | inactive |
| CC(C)N1C(=O)c2ccccc2NS1(=O)=O | inactive |
| CCCN(CCC)c1c([N+](=O)[O-])cc(C(F)(F)F)cc1[N+](=O)[O-] | inactive |
| CCC[N+](=O)[O-] | inactive |
| ClCCBr | inactive |
| O=c1[nH]c(=O)[nH]c(=O)[nH]1 | inactive |

| SMILES | outcome |
| --- | --- |
| [O-][Cl+2]([O-])O | inactive |
| CCCCN(CC)C(=O)SCCC | inactive |
| CN(N=O)c1ccccc1 | inactive |
| CC(C)C1(C)N=C(c2nc3ccccc3cc2C(=O)O)NC1=O (stereo not given) | inactive |
| CC(C)C#N | inactive |
| O=S(=O)(c1ccc(Cl)cc1)c1cc(Cl)c(Cl)cc1Cl | inactive |
| c1cc2c3c(cccc3c1)CC2 | inactive |
| O=c1ccc(=O)[nH][nH]1 | inactive |
| O=C(NC(=O)c1c(F)cccc1F)Nc1cc(Cl)c(OC(F)(F)C(F)C(F)(F)F)cc1Cl (stereo not given) | inactive |
| CNC(=O)Oc1ccccc1OC(C)C | inactive |
| Cc1cc(Cl)ccc1O | inactive |
| CON(C)C(=O)Nc1ccc(Cl)c(Cl)c1 | inactive |
| CC(C)(C)C(O)(CCc1ccc(Cl)cc1)Cn1cncn1 (stereo not given) | inactive |
| C=CCO | inactive |
| CCCCCCCCCCCC#N | inactive |
| CCNc1nc(NC(C)(C)C)nc(SC)n1 | inactive |
| CCC[CH2][Sn]([Cl])([Cl])[Cl] | inactive |
| CC(C)=C[C@@H]1[C@@H](C(=O)OCc2coc(Cc3ccccc3)c2)C1(C)C | inactive |
| Cn1cc(-c2ccccc2)c(=O)c(-c2cccc(C(F)(F)F)c2)c1 | inactive |
| O=NN1CCCC1 | inactive |
